Key:
Test in all cases: DAPPL (digital affinity profiling via proximity ligation, sequencing); 10 mM Tris-HCl pH 7.5, 50 mM NaCl, 1 mM DTT, 4% glycerol, room temperature, 30 min; GST-TFs on glutathione beads, 16-mer random dsDNA library, 0.1% formaldehyde crosslink after washing; high values mean tight binding
FEV = target: T1, FEV (Homo sapiens, UniProt Q99581 1-238); conditions: protein: recombinant; tags: N-terminal GST; dsDNA, one strand shown
T1 sequence: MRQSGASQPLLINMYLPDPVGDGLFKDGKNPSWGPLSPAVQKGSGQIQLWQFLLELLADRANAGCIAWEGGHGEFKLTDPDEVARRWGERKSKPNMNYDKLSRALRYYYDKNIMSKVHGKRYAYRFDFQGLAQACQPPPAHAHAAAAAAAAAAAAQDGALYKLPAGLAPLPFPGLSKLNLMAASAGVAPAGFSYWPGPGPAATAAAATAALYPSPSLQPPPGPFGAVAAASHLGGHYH
How it was run: (§1)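 In yeast, human transcription factors were expressed with a GST fusion, then pulled down on glutathione beads and given DNA barcodes. Pooled with a tag-only sample, they were exposed to 200 nmole of a 16-mer random double-stranded DNA library (Tris/NaCl/DTT/glycerol buffer, room temperature, 30 min), washed, crosslinked with 0.1% formaldehyde, proximity-ligated using BsaI/T4 ligase for 1 h at 37 °C, PCR-amplified and read on an Illumina NextSeq500. Each hexamer's frequency of reads for a factor, divided by the matching frequency for the tag-only sample, gives the binding signal.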

ETV5 = ETV5 (Homo sapiens, UniProt P41161 1-510); conditions: protein: recombinant; tags: N-terminal GST; dsDNA, one strand shown
Chain of ETV5 (P41161 whole entry): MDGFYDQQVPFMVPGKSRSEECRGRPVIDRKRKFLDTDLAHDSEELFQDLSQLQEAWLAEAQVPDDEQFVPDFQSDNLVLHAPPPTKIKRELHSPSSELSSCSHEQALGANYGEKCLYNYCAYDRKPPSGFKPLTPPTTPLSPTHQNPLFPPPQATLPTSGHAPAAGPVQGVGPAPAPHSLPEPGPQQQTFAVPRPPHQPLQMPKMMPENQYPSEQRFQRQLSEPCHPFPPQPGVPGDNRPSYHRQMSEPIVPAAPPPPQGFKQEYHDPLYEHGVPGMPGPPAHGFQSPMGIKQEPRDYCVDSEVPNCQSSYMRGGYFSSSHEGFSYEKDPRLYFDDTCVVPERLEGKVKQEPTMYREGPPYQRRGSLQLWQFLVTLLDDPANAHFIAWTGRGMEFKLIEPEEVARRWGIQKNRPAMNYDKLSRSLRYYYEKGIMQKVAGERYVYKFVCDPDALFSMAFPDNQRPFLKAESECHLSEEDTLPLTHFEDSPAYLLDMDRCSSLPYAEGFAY
How it was run: as §1

HSF1 = HSF1 (Homo sapiens, UniProt Q00613 1-529); conditions: protein: recombinant; tags: N-terminal GST; chain copies: 3; dsDNA, one strand shown
Chain of HSF1 (Q00613 whole entry): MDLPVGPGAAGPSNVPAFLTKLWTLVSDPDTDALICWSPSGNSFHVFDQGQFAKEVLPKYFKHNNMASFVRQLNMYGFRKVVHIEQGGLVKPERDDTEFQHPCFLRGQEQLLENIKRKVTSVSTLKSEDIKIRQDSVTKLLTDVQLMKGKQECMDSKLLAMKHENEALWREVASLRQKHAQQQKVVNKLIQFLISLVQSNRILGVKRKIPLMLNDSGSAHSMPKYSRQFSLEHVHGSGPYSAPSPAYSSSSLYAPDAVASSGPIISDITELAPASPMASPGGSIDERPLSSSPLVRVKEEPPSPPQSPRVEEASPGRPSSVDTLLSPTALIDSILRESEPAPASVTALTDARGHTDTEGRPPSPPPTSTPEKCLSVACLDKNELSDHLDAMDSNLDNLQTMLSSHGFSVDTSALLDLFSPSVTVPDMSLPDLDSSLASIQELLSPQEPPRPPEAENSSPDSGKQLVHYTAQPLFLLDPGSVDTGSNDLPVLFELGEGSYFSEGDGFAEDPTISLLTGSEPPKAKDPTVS
How it was run: as §1

SPIC = target: T2, SPIC (Homo sapiens, UniProt Q8N5J4 1-248); conditions: protein: recombinant; tags: N-terminal GST; dsDNA, one strand shown
T2 sequence: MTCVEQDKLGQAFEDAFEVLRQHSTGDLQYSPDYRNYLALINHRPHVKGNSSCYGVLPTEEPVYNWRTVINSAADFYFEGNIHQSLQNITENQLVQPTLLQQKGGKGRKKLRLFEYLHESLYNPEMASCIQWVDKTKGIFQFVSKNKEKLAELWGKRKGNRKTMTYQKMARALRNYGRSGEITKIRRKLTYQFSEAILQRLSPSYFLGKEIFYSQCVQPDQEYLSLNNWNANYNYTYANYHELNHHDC
How it was run: as §1

ELF4 = ELF4 (Homo sapiens, UniProt Q99607 1-663); conditions: protein: recombinant; tags: N-terminal GST; dsDNA, one strand shown
Chain of ELF4 (Q99607 whole entry): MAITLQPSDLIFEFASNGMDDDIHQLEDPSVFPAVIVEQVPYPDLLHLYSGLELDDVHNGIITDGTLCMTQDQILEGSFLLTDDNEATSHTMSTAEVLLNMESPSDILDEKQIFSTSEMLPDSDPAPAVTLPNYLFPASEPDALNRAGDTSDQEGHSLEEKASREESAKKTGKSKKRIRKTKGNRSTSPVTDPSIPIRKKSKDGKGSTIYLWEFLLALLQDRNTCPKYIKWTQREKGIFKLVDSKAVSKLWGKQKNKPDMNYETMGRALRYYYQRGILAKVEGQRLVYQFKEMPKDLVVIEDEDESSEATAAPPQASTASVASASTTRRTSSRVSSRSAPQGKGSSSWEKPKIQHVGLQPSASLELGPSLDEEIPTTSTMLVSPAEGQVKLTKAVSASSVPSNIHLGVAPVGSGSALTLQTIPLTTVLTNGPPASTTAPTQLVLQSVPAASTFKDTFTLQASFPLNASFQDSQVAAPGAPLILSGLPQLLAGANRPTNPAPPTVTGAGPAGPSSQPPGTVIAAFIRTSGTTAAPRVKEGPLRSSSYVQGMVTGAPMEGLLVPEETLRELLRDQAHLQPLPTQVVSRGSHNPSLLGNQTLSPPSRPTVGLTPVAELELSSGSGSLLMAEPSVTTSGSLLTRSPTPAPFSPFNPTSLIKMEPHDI
How it was run: as §1

ELK4 = target: T3, ELK4 (Homo sapiens, UniProt P28324-2 1-405); conditions: protein: recombinant; tags: N-terminal GST; dsDNA, one strand shown
T3 sequence: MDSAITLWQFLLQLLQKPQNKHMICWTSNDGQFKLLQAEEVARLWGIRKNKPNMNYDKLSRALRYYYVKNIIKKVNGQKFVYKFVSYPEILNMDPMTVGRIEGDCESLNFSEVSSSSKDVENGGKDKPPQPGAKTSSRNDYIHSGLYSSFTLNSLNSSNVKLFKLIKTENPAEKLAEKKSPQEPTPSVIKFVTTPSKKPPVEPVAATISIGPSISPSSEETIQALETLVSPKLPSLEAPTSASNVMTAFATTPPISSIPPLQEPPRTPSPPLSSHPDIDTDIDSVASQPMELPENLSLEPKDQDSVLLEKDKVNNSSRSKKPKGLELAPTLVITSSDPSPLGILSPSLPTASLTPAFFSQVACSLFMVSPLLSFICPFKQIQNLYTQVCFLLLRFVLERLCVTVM
How it was run: as §1

ETV2 = target: T4, ETV2 (Homo sapiens, UniProt O00321 1-342); conditions: protein: recombinant; tags: N-terminal GST; dsDNA, one strand shown
T4 sequence: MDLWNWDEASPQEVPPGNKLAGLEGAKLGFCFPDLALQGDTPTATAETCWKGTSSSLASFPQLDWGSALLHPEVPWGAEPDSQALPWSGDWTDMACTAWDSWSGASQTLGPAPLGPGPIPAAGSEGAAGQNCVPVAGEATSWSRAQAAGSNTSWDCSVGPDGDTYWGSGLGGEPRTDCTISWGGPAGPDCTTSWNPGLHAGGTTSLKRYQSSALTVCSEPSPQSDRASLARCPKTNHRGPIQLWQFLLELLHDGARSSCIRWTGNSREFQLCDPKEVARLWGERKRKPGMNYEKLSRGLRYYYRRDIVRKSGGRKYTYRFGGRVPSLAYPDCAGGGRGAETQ
How it was run: as §1

ELF3 = target: T5, ELF3 (Homo sapiens, UniProt P78545 1-371); conditions: protein: recombinant; tags: N-terminal GST; dsDNA, one strand shown
T5 sequence: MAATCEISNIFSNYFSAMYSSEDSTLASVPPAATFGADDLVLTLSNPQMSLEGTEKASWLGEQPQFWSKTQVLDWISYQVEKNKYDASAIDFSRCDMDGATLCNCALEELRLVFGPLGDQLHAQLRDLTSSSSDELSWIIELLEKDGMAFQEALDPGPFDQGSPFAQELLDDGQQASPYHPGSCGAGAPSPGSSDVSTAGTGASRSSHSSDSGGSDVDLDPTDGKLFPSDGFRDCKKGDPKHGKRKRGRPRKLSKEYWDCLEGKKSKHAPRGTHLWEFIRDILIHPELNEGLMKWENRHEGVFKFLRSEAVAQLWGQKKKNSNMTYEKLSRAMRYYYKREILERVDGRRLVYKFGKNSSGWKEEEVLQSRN
How it was run: as §1

ETV1 = ETV1 (Homo sapiens, UniProt P50549 1-477); conditions: protein: recombinant; tags: N-terminal GST; dsDNA, one strand shown
Chain of ETV1 (P50549 whole entry): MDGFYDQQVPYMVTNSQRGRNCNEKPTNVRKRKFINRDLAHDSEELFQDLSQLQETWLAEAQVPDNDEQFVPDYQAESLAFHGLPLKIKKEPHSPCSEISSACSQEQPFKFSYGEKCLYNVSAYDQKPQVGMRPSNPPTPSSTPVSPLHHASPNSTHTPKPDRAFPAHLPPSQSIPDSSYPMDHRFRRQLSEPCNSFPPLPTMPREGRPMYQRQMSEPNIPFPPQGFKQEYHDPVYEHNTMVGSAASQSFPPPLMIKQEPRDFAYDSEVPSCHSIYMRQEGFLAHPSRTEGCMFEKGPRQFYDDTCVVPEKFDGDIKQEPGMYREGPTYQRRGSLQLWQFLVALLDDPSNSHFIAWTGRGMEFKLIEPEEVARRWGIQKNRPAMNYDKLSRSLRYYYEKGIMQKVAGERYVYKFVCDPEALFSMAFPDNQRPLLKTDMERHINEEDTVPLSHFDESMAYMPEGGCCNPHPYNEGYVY
How it was run: as §1

CCGTCC
binding signal (FEV): 1.38 fold enrichment (6-mer frequency, TF over GST control)
binding signal (ETV5): 1.26 fold enrichment (6-mer frequency, TF over GST control)
binding signal (HSF1): 1.03 fold enrichment (6-mer frequency, TF over GST control)
binding signal (SPIC): 1.39 fold enrichment (6-mer frequency, TF over GST control)
binding signal (ELF4): 1.37 fold enrichment (6-mer frequency, TF over GST control)
binding signal (ELK4): 1.28 fold enrichment (6-mer frequency, TF over GST control)
binding signal (ETV2): 1.8 fold enrichment (6-mer frequency, TF over GST control)
binding signal (ELF3): 1.43 fold enrichment (6-mer frequency, TF over GST control)
binding signal (ETV1): 1.38 fold enrichment (6-mer frequency, TF over GST control)

— article PMC7862700, “An all-to-all approach to the identification of sequence-specific readers for epigenetic DNA modifications on cytosine”
